PubChem BioAssay (NCI)
Compounds without any hit were thinned out: in the full panel of roughly 83,000, 20% have a hit.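 For each line, cells grew in 96-well plates with the test compound present at a single concentration for 48 hours.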 The source made the active and inactive calls. Rule for the calls: active = growth percent below 10; inactive = the rest.

tested on: ACHN renal; assay: NCI-60 one-dose screen, 48 h (100 = growth as untreated, 0 = no growth, -100 = all killed); conditions: 10 µM unless noted

Compound	growth
CCCCCCCOc1cccc(/C=C2\N=C3SCCCN3C2=O)c1	96.4% (inactive)
CN(C)c1ccc(C2(Cl)c3ccccc3N(C)c3ccccc32)cc1	55.6% (inactive)
O=C(Nc1cccc(-n2ccc3c(NC(=O)c4ccccc4)nccc32)c1)c1ccc(N2CCOCC2)c(C(F)(F)F)c1	24.2% (inactive)
Fc1ccc(-c2nc(-c3ccc(-c4nc5ccc(F)cc5[nH]4)cc3)no2)cc1	71% (inactive)
Clc1ccc(C2=NN[C@H](c3cn(-c4ccccc4)nc3-c3ccccc3)C2)cc1	53.1% (inactive)
CNC1=C([N+](=O)[O-])C(c2ccccc2O)C(C#N)=C(c2cccs2)O1 (configuration not stated)	94.8% (inactive)

tested on: CAKI-1 renal; assay: as above; conditions: 10 µM unless noted

Compound	growth
CCCCCCCCN(CCCCCCCC)C(=O)CCl	44.9% (inactive)
O=C(Nc1ccc(-n2ccc3c(NC(=O)c4ccccc4)nccc32)cc1)c1ccc(N2CCOCC2)c(C(F)(F)F)c1	25.6% (inactive)
O=C1/C(=C/c2ccccc2)SC(=Nc2ccccc2)N1Nc1ccccc1	17.1% (inactive)
C[N+](C)(C)CC(=O)N/N=C\c1ccco1	98% (inactive)
CC(C)CCSc1nc(-c2ccc(F)cc2)c(C#N)c(N2CCN(C)CC2)n1	60.8% (inactive)
CC(=O)Oc1c(Cl)c(Cl)c(Cl)c(Cl)c1Cl	89.2% (inactive)
CN(C)c1nc(-c2cccs2)n2nc(-c3ccc(Cl)cc3)cc2n1	18.8% (inactive)
COc1nccc2c(Sc3ccccc3)nc(N)nc12	106% (inactive)
c1cn2cc(-c3ccc4ncn(C5CCCCC5)c4c3)nc(-c3ccc4c(c3)ncn4C3CCCCC3)c2n1	17.2% (inactive)
CCc1onc(-c2ccc(OC)cc2)c1-c1ccccc1OCCN(CC)CC	82.4% (inactive)
CCN(CCC#N)c1ccccc1	97.7% (inactive)
S=C(S)Oc1cccc2cccnc12	91.7% (inactive)
COc1ccccc1CNCCCN1C(=O)c2ccc3c4c(ccc(c24)C1=O)C(=O)N(CCCNCCCN)C3=O	31.9% (inactive)
CC(C)c1ccc(-c2cnc3nonc3n2)cc1	60.7% (inactive)
CN1CCCN(CCNc2nccc(-c3c(-c4cccc(O)c4)nc4sccn34)n2)S1(=O)=O	-25% (active)
COc1ccccc1CNCCCN1C(=O)c2ccc3c4c(ccc(c24)C1=O)C(=O)N(CCCCNCCCN)C3=O	94.1% (inactive)
CCC(=O)OCc1ccc(OC)cc1	96.6% (inactive)
COc1ccc2[nH]cc(C3(c4c[nH]c5ccc(OC)cc45)C(=O)Nc4ccc(F)cc43)c2c1	40.8% (inactive)
CN1C(=O)NC(Cc2c[nH]c3c(Cl)cccc23)C1=O (configuration not stated)	125% (inactive)

Compound	growth
NC(N)=N/N=C/c1ccc(Cl)cc1	34% (inactive)
CC(C)(c1ccccc1)c1cc(O)c(C(C)(C)c2ccccc2)cc1O	31.6% (inactive)
COc1cc(-c2nn(C(=O)NCCN3CCN(C)CC3)cc2-c2ccncc2)ccc1Cl	79.7% (inactive)
CCCCCCCCCCCCCCCCCC(=O)[O][Sn]([CH2]CCC)([CH2]CCC)[CH2]CCC	-86.5% (active)
CC(C)c1nc2ccccc2n1CC(=O)N/N=C/c1cccc(O)c1	101% (inactive)
O=C(Nc1ccc(Cl)cc1)c1cc(-c2ccc(Cl)cc2)c2sc(=O)[nH]c2n1	8.17% (active)
Oc1ccc(-c2nnc3c4[nH]ccc4ncn23)cc1	84.7% (inactive)
Cc1nc(N)nc2c1CCC(Nc1ccccc1)S2 (configuration not stated)	94% (inactive)
NNC(=O)CSc1nc2scc(-c3ccccc3)c2c(=O)n1-c1ccccc1	106% (inactive)
COC(=O)C(Br)(C(=O)OC)C(Br)C(Br)C(Br)c1ccccc1 (configuration not stated)	-69.6% (active)
COc1cnc2c(c1)C(=O)c1c-2n(CCCN2CCN(C)CC2)c(=O)c2cc(Cl)ccc12	45.3% (inactive)
COc1cc([N+](=O)[O-])cc(OC)c1OC	89.5% (inactive)
O=c1oc2ccccc2cc1-c1cc(-c2ccc(-c3cc(-c4cc5ccccc5oc4=O)nc(-c4cc5ccccc5oc4=O)c3)cc2)cc(-c2cc3ccccc3oc2=O)n1	105% (inactive)
CCCCCCCOc1cccc(/C=C2\N=C3SCCCN3C2=O)c1	94.4% (inactive)
CN(C)c1ccc(C2(Cl)c3ccccc3N(C)c3ccccc32)cc1	81.2% (inactive)
O=C(Nc1cccc(-n2ccc3c(NC(=O)c4ccccc4)nccc32)c1)c1ccc(N2CCOCC2)c(C(F)(F)F)c1	14.8% (inactive)
Fc1ccc(-c2nc(-c3ccc(-c4nc5ccc(F)cc5[nH]4)cc3)no2)cc1	81.3% (inactive)
Clc1ccc(C2=NN[C@H](c3cn(-c4ccccc4)nc3-c3ccccc3)C2)cc1	19.6% (inactive)
CNC1=C([N+](=O)[O-])C(c2ccccc2O)C(C#N)=C(c2cccs2)O1 (configuration not stated)	78% (inactive)

tested on: A498 renal; assay: as above; conditions: 10 µM unless noted

Compound	growth
CCCCCCCCN(CCCCCCCC)C(=O)CCl	99.8% (inactive)
O=C(Nc1ccc(-n2ccc3c(NC(=O)c4ccccc4)nccc32)cc1)c1ccc(N2CCOCC2)c(C(F)(F)F)c1	68.9% (inactive)
O=C1/C(=C/c2ccccc2)SC(=Nc2ccccc2)N1Nc1ccccc1	-33.1% (active)
C[N+](C)(C)CC(=O)N/N=C\c1ccco1	98.7% (inactive)
CC(C)CCSc1nc(-c2ccc(F)cc2)c(C#N)c(N2CCN(C)CC2)n1	69.7% (inactive)
CC(=O)Oc1c(Cl)c(Cl)c(Cl)c(Cl)c1Cl	86.1% (inactive)
CN(C)c1nc(-c2cccs2)n2nc(-c3ccc(Cl)cc3)cc2n1	-11.4% (active)
COc1nccc2c(Sc3ccccc3)nc(N)nc12	76.2% (inactive)
c1cn2cc(-c3ccc4ncn(C5CCCCC5)c4c3)nc(-c3ccc4c(c3)ncn4C3CCCCC3)c2n1	-88.1% (active)
CCc1onc(-c2ccc(OC)cc2)c1-c1ccccc1OCCN(CC)CC	63.3% (inactive)
CCN(CCC#N)c1ccccc1	130% (inactive)
S=C(S)Oc1cccc2cccnc12	105% (inactive)
COc1ccccc1CNCCCN1C(=O)c2ccc3c4c(ccc(c24)C1=O)C(=O)N(CCCNCCCN)C3=O	14.9% (inactive)
CC(C)c1ccc(-c2cnc3nonc3n2)cc1	61.8% (inactive)
CN1CCCN(CCNc2nccc(-c3c(-c4cccc(O)c4)nc4sccn34)n2)S1(=O)=O	58.8% (inactive)
COc1ccccc1CNCCCN1C(=O)c2ccc3c4c(ccc(c24)C1=O)C(=O)N(CCCCNCCCN)C3=O	87.9% (inactive)
CCC(=O)OCc1ccc(OC)cc1	144% (inactive)
COc1ccc2[nH]cc(C3(c4c[nH]c5ccc(OC)cc45)C(=O)Nc4ccc(F)cc43)c2c1	60.8% (inactive)
CN1C(=O)NC(Cc2c[nH]c3c(Cl)cccc23)C1=O (configuration not stated)	106% (inactive)

Compound	growth
NC(N)=N/N=C/c1ccc(Cl)cc1	68.2% (inactive)
CC(C)(c1ccccc1)c1cc(O)c(C(C)(C)c2ccccc2)cc1O	8.74% (active)
COc1cc(-c2nn(C(=O)NCCN3CCN(C)CC3)cc2-c2ccncc2)ccc1Cl	65.8% (inactive)
CCCCCCCCCCCCCCCCCC(=O)[O][Sn]([CH2]CCC)([CH2]CCC)[CH2]CCC	-98% (active)
CC(C)c1nc2ccccc2n1CC(=O)N/N=C/c1cccc(O)c1	88% (inactive)
O=C(Nc1ccc(Cl)cc1)c1cc(-c2ccc(Cl)cc2)c2sc(=O)[nH]c2n1	-43.8% (active)
Oc1ccc(-c2nnc3c4[nH]ccc4ncn23)cc1	74.4% (inactive)
Cc1nc(N)nc2c1CCC(Nc1ccccc1)S2 (configuration not stated)	97% (inactive)
NNC(=O)CSc1nc2scc(-c3ccccc3)c2c(=O)n1-c1ccccc1	87.4% (inactive)
COC(=O)C(Br)(C(=O)OC)C(Br)C(Br)C(Br)c1ccccc1 (configuration not stated)	101% (inactive)
COc1cnc2c(c1)C(=O)c1c-2n(CCCN2CCN(C)CC2)c(=O)c2cc(Cl)ccc12	-4.26% (active)
COc1cc([N+](=O)[O-])cc(OC)c1OC	79.9% (inactive)
O=c1oc2ccccc2cc1-c1cc(-c2ccc(-c3cc(-c4cc5ccccc5oc4=O)nc(-c4cc5ccccc5oc4=O)c3)cc2)cc(-c2cc3ccccc3oc2=O)n1	98.1% (inactive)
CCCCCCCOc1cccc(/C=C2\N=C3SCCCN3C2=O)c1	94.6% (inactive)
CN(C)c1ccc(C2(Cl)c3ccccc3N(C)c3ccccc32)cc1	77.2% (inactive)
O=C(Nc1cccc(-n2ccc3c(NC(=O)c4ccccc4)nccc32)c1)c1ccc(N2CCOCC2)c(C(F)(F)F)c1	21.9% (inactive)
Fc1ccc(-c2nc(-c3ccc(-c4nc5ccc(F)cc5[nH]4)cc3)no2)cc1	79.6% (inactive)
Clc1ccc(C2=NN[C@H](c3cn(-c4ccccc4)nc3-c3ccccc3)C2)cc1	91% (inactive)
CNC1=C([N+](=O)[O-])C(c2ccccc2O)C(C#N)=C(c2cccs2)O1 (configuration not stated)	110% (inactive)
